Data published in PubChem BioAssay.
Activity calls are given as the source filed them. Unless noted, no rule for the calls is given here.

How the values were obtained:
[1] = HepG2 liver cancer cell viability effects, profiling panel, resazurin fluorescence, 24 h, PK04 Diversity Set (AID 1172); details: higher = more signal
[2] = basal S. cerevisiae growth modulation, no modifier, primary screen, OD600, strain BY4716, 24 h, basal condition (AID 1173); details: OD600, 24 h, higher = more signal, called active from +8 up or from −8 down
[3] = MM1S myeloma cell viability, profiling panel, resazurin fluorescence, basal, 24 h, PK04 Diversity Set (AID 1174); details: higher = more signal, called active from +8 up or from −8 down;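 also: MM1S multiple myeloma cell line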
[4] = biological target: Dihydroorotate dehydrogenase (quinone), mitochondrial (Plasmodium falciparum (isolate 3D7)) (UniProt Q08210); assay: PfDHODH enzyme inhibitors, primary screen, biochemical, C-terminal His tag, absorbance 600 nm (AID 1175); details: DCIP absorbance 600 nm, higher = more signal, called active from +8 up or from −8 down;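 also: recombinant parasite enzyme with a five histidine tag at its C terminus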
[5] = P. aeruginosa biofilm formation inhibitors, primary screen, strain PAO1, LB-PBS medium, absorbance 600 nm (AID 1176); details: P. aeruginosa PAO1 growth/biofilm, A600, 12 h; higher = more signal
[6] = S. cerevisiae RM11-1a growth modifiers, primary screen, strain RM11-1a, OD600, basal, 24 h (AID 1177); details: OD600, 24 h, higher = more signal, called active from +8 up or from −8 down;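 also: cultures grown under basal conditions with no added stressor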
[7] = E. coli acrAB mutant growth effects, primary screen, E. coli filamentation inducers, strain DRC39, OD650, 24 h (AID 1178); details: higher = more signal, called active from +8 up or from −8 down;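 also: growth measured as culture turbidity by optical density at 650 nm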
[8] = E. coli acrAB mutant growth effects, primary screen, E. coli filamentation inducers, strain DRC39, OD650, 48 h (AID 1179);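 also: screen aims at cell division blockers that make cells filament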; details: E. coli DRC39 delta-acrAB growth, higher = more signal, called active from +8 up or from −8 down
[9] = RPMI8226 myeloma cell viability, profiling panel, resazurin fluorescence, basal, 24 h, PK04 Diversity Set (AID 1180); details: higher = more signal;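 also: RPMI8826 multiple myeloma cell line at 5000 cells per well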
[10] = biological target: E3 ubiquitin-protein ligase XIAP (Homo sapiens) (UniProt P98170); assay: XIAP binders, primary screen, biophysical, small-molecule microarray, fluorescence 635 nm (AID 1181); details: small-molecule microarray binding, higher = more signal;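 also: score merges 667 nm emission and signal to noise over triplicate slides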
[11] = tested on: XIP peptide (Xip251-270) binding; assay: small-molecule binders of XIP peptide, primary screen, biochemical, small-molecule microarray, fluorescence 635/667 nm, 0.1 µg/mL protein (AID 1182); details: fluorescent protein binding, 635 nm, higher = more signal, called active from +8 up or from −8 down
XIP peptide (Xip251-270) = assay: small-molecule binders of XIP peptide, primary screen, biochemical, small-molecule microarray, fluorescence 635/667 nm, 0.5 µg/mL protein (AID 1183); details: small-molecule microarray binding, fluorescence 635 nm; higher = more signal
[12] = Plasmodium falciparum growth inhibition, primary screen, strain 3D7, DAPI fluorescence, 100 nL (AID 1184);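 also: parasites grown inside human red blood cells in medium with human serum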; details: P. falciparum 3D7 growth, 3 d, higher = more signal
[13] = biological target: Homeobox protein Hox-A13 (Mus musculus) (UniProt Q62424); assay: inhibitors of HoxA13-DNA binding, primary screen, biochemical, fluorescence polarization, labeled oligonucleotide (AID 1185); details: 15 min, higher = more signal, called active from +8 up or from −8 down
[14] = inhibitors of hydroxyurea-induced Chk1 phosphorylation, primary screen, imaging, HeLa, phospho-Chk1 antibody, percent positive cells (AID 1186); details: hydroxyurea-induced phospho-Chk1 immunofluorescence imaging, higher = more signal
[15] = inhibitors of hydroxyurea-induced Chk1 phosphorylation, primary screen, imaging, HeLa, phospho-Chk1 nuclear intensity (AID 1187); details: hydroxyurea-induced phospho-Chk1 immunofluorescence imaging, higher = more signal

Dihydroorotate dehydrogenase (quinone), mitochondrial (Plasmodium falciparum (isolate 3D7)), sequence (Q08210 whole entry, looked up): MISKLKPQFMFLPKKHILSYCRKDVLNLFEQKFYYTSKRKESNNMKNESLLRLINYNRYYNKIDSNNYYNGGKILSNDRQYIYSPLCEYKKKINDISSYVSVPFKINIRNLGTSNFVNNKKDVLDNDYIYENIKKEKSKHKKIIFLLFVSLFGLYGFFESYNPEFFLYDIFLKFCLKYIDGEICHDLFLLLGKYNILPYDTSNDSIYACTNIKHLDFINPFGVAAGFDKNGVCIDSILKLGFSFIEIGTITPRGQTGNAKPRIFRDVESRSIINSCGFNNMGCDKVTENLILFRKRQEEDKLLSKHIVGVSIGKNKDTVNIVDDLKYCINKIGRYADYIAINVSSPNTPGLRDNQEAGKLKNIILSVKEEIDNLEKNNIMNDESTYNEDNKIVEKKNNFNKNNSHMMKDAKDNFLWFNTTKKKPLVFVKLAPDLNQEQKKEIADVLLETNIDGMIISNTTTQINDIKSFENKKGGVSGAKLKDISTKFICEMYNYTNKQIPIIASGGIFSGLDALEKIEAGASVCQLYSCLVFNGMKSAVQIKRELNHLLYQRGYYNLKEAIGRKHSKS
E3 ubiquitin-protein ligase XIAP (Homo sapiens), sequence (P98170 whole entry, looked up): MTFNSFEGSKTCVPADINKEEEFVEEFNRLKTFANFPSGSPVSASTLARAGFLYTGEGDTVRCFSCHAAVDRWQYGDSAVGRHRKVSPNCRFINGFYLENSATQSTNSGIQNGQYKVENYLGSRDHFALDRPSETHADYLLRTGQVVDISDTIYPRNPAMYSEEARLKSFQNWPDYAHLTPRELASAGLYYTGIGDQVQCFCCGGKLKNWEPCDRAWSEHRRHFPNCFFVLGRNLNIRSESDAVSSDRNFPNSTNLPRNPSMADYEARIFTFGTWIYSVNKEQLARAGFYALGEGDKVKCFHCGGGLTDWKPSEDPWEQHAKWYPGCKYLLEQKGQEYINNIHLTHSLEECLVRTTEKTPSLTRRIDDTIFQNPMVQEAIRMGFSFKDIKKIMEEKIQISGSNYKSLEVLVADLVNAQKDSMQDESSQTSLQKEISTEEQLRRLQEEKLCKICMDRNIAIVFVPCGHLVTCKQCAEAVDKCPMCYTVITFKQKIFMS
Homeobox protein Hox-A13 (Mus musculus), sequence (Q62424 whole entry, looked up): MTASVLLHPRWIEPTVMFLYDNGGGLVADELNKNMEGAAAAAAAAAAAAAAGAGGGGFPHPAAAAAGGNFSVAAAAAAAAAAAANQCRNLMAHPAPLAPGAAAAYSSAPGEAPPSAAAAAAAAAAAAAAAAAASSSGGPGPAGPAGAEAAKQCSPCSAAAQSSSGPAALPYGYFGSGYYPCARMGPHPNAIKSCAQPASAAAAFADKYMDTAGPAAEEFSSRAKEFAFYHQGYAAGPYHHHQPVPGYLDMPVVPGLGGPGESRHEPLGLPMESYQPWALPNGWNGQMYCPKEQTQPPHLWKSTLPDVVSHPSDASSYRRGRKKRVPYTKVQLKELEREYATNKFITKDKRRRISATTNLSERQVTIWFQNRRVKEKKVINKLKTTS

CCC[C@@H]1C[C@@]1(CCC)[C@@H](NP(=O)(c1ccccc1)c1ccccc1)c1ccc(Cl)cc1
z-score [1]: 0.405
z-score [2]: 1.3 (inactive)
z-score [3]: -0.601 (inactive)
composite z-score [4]: -1.09 (inactive)
z-score [5]: 0.439 (inactive)
z-score [6]: 0.525 (inactive)
z-score [7]: -0.919 (inactive)
z-score [8]: -0.26 (inactive)
z-score [9]: -0.519
composite z-score [10]: -0.0374
composite z-score [11]: 0.337 (inactive)
composite z-score (XIP peptide (Xip251-270)): -0.53
z-score [12]: -0.908
z-score [13]: -1.08 (inactive)
z-score [14]: 0.946 (inactive)
z-score [15]: 0.551 (inactive)

CC(C)C(CO)N1C(=O)[C@]2(C)C3C(=O)OCCC/C=C\[C@H]3OC23C=CCN(c2ccc(Cl)cc2)C(=O)[C@@H]13 (some centres undefined)
z-score [1]: -0.575
z-score [2]: 0.0095 (inactive)
z-score [3]: -0.581 (inactive)
composite z-score [4]: -1.04 (inactive)
z-score [5]: -0.36 (inactive)
z-score [6]: -0.3 (inactive)
z-score [7]: -0.391 (inactive)
z-score [8]: -0.261 (inactive)
z-score [9]: -0.713
composite z-score [10]: 0.117
composite z-score [11]: 0.172 (inactive)
composite z-score (XIP peptide (Xip251-270)): 0.146
z-score [12]: 0.775
z-score [13]: -6.76 (inactive)
z-score [14]: -0.199 (inactive)
z-score [15]: -0.181 (inactive)

C=CCNC(=O)[C@H]1[C@@H]2C(=O)O[C@@H](c3ccccc3)[C@@H](c3ccccc3)N2[C@@H](c2ccccc2OCCO)[C@]12C(=O)N(C(=O)OCCOC)c1ccc(C#CC3=CCCCC3)cc12
z-score [1]: -1.22
z-score [2]: 1.22 (inactive)
z-score [3]: -5.62 (inactive)
composite z-score [4]: 1.09 (inactive)
z-score [5]: 1.37 (inactive)
z-score [6]: 2.81 (inactive)
z-score [7]: -0.29 (inactive)
z-score [8]: 0.286 (inactive)
z-score [9]: -4.42
composite z-score [10]: 0.106
composite z-score [11]: 0.234 (inactive)
composite z-score (XIP peptide (Xip251-270)): 0.719
z-score [12]: -2.12
z-score [13]: 0.724 (inactive)
z-score [14]: 0.557 (inactive)
z-score [15]: 1.47 (inactive)

COc1ccc(C(O)C2C=CC3C(=O)N(c4ccccc4)C(=O)C3N2Nc2ccc(C#N)cc2)c2ccccc12 (centres undefined)
z-score [1]: -1.47
z-score [2]: -1.74 (inactive)
z-score [3]: -0.293 (inactive)
composite z-score [4]: 0.397 (inactive)
z-score [5]: 1.55 (inactive)
z-score [6]: -0.993 (inactive)
z-score [7]: -0.483 (inactive)
z-score [8]: 0.161 (inactive)
z-score [9]: -0.55
composite z-score [10]: 0.39
composite z-score [11]: 1.41 (inactive)
composite z-score (XIP peptide (Xip251-270)): 0.728
z-score [12]: -0.683
z-score [13]: 0.744 (inactive)
z-score [14]: -0.294 (inactive)
z-score [15]: -0.468 (inactive)

COCCCNC(=O)[C@@]1(Sc2ccc(C)cc2)CC(=O)N(C2Cc3ccccc3C2)[C@@H]1c1ccc(CO)cc1I
z-score [1]: -0.0076
z-score [2]: -2.87 (inactive)
z-score [3]: -2.79 (inactive)
composite z-score [4]: -0.591 (inactive)
z-score [5]: 0.196 (inactive)
z-score [6]: -0.429 (inactive)
z-score [7]: -0.0635 (inactive)
z-score [8]: 0.0605 (inactive)
z-score [9]: -2.31
composite z-score [10]: 0.108
composite z-score [11]: 0.0203 (inactive)
composite z-score (XIP peptide (Xip251-270)): -0.314
z-score [12]: 0.701
z-score [13]: -2.28 (inactive)
z-score [14]: 0.542 (inactive)
z-score [15]: 0.94 (inactive)

CC1CC/C=C\[C@H]2OC34C=CCN(C(C)C)C(=O)[C@H]3N(CCCCCO)C(=O)[C@@H]4C2C(=O)O1 (some centres undefined)
z-score [1]: 0.551
z-score [2]: -0.436 (inactive)
z-score [3]: 1.46 (inactive)
composite z-score [4]: -1.16 (inactive)
z-score [5]: -1.28 (inactive)
z-score [6]: -0.171 (inactive)
z-score [7]: 1.01 (inactive)
z-score [8]: 1.07 (inactive)
z-score [9]: 0.894
composite z-score [10]: -0.304
composite z-score [11]: -0.572 (inactive)
composite z-score (XIP peptide (Xip251-270)): -1.17
z-score [12]: 1.17
z-score [13]: -3.89 (inactive)
z-score [14]: 0.453 (inactive)
z-score [15]: 0.532 (inactive)

CCOC(=O)[C@H]1C/C=C/C[C@H](C(=O)OCC)C(=O)O[C@H]2[C@@H](OC)O[C@H](CO)[C@@H](OC(=O)CCc3ccccc3)[C@@H]2OC1=O
z-score [1]: -0.144
z-score [2]: -1.08 (inactive)
z-score [3]: 0.204 (inactive)
composite z-score [4]: -0.915 (inactive)
z-score [5]: 0.759 (inactive)
z-score [6]: -0.143 (inactive)
z-score [7]: 0.735 (inactive)
z-score [8]: 0.558 (inactive)
z-score [9]: 0.116
composite z-score [10]: 0.023
composite z-score [11]: -0.0432 (inactive)
composite z-score (XIP peptide (Xip251-270)): 0.486
z-score [12]: -1.24
z-score [13]: -2.57 (inactive)
z-score [14]: -0.0591 (inactive)
z-score [15]: -0.23 (inactive)

[N-]=[N+]=NCc1ccccc1C[C@@]1(C(=O)NCCN2CCOCC2)N=C(c2ccc(OCCCO)cc2)O[C@@H]1c1ccccc1N=[N+]=[N-]
z-score [1]: -0.61
z-score [2]: -1.22 (inactive)
z-score [3]: -0.37 (inactive)
composite z-score [4]: 0.699 (inactive)
z-score [5]: 0.124 (inactive)
z-score [6]: -0.304 (inactive)
z-score [7]: 0.647 (inactive)
z-score [8]: -0.456 (inactive)
z-score [9]: -0.0843
composite z-score [10]: 0.318
composite z-score [11]: 1.51 (inactive)
composite z-score (XIP peptide (Xip251-270)): 0.767
z-score [12]: -2.75
z-score [13]: -2.44 (inactive)
z-score [14]: -0.402 (inactive)
z-score [15]: -0.753 (inactive)

CC(C)CNC(=O)[C@@]1(c2ccc([N+](=O)[O-])cc2)CC(=O)N(C2CCCCC2)[C@@H]1c1ccc(CO)cc1I
z-score [1]: 0.201
z-score [2]: -0.871 (inactive)
z-score [3]: -0.0126 (inactive)
composite z-score [4]: 0.797 (inactive)
z-score [5]: 0.304 (inactive)
z-score [6]: -0.294 (inactive)
z-score [7]: 0.175 (inactive)
z-score [8]: -0.683 (inactive)
z-score [9]: 0.447
composite z-score [10]: 0.169
composite z-score [11]: 0.551 (inactive)
composite z-score (XIP peptide (Xip251-270)): 0.792
z-score [12]: -0.923
z-score [13]: -4.89 (inactive)
z-score [14]: 0.093 (inactive)
z-score [15]: -0.208 (inactive)
